# Assay results published in ChEMBL document CHEMBL3988442, “University of Dundee, Small-Polar-MMV Screening Library” (2021).
# Tests used:
# [1] = target: T1, Aspartate--tRNA(Asp/Asn) ligase (Mycobacterium tuberculosis (strain ATCC 25618 / H37Rv)) (UniProt P9WFW3); experiment: Assay for Asp RNA synthetase-1 from Mycobacterium tuberculosis; assay type: functional; design: scale not given: direction of the effect not stated beside the values; conditions: 30 µM; further: in the data most compounds retested in dose-response had high values
# T1 sequence (whole entry): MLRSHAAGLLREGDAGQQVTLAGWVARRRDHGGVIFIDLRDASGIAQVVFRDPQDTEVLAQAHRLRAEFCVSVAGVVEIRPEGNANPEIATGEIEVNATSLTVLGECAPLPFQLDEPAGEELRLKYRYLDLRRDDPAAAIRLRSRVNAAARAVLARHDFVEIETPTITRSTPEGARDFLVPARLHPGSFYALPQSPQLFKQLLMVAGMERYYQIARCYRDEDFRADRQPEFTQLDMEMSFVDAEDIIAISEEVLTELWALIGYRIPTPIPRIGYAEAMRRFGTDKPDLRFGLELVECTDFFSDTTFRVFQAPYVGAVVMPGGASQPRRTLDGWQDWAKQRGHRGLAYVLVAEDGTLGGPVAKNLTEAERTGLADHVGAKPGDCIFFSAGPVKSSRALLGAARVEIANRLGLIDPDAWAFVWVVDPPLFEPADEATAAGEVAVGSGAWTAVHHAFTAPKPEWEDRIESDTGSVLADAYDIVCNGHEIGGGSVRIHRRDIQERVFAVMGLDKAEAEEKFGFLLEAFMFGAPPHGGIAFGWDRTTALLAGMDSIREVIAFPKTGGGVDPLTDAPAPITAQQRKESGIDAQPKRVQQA
# [2] = target: Shiga toxin 2 (Escherichia coli O157:H7) (UniProt P09385+P09386); experiment: E. coli 0.157:H7 Shiga Toxin SOP - stx2 screening assay; assay type: functional; design: scale not given: direction of the effect not stated beside the values; conditions: 30 µM
compound,measurement,setting,value
O=C(c1cccnc1)N1CCCC(c2cc(C(F)F)n3ncnc3n2)C1 (stereo not drawn),Percent Effect,[1],5.29%
same,Percent Effect,[2],8.99%
Cc1nc(N2CCN(C)CC2)ncc1C(=O)N1CC(C)(C)C(C)(O)C1 (stereo not drawn),Percent Effect,[1],3.48%
same,Percent Effect,[2],-28.2%
Cn1cc2c(n1)C(CNC(=O)Cc1ccsc1)OCC2 (stereo not drawn),Percent Effect,[1],-0.539%
same,Percent Effect,[2],-23.6%
COCC(=O)N1CC[C@@H]2CN(Cc3cccc(Cl)c3)S(=O)(=O)[C@@H]2CC1,Percent Effect,[1],3.55%
same,Percent Effect,[2],-12.7%
O=C(Cn1ccc2ccc(Br)cc21)NC[C@@H]1CCCN2CCCC[C@H]12,Percent Effect,[1],-3.66%
same,Percent Effect,[2],-42.1%
COc1cccc(CNc2cnn(C)c(=O)c2Cl)c1,Percent Effect,[1],-6.1%
same,Percent Effect,[2],11.4%
Cc1nn(C)c(N(C)C)c1CNCc1ccc(OCC(N)=O)cc1,Percent Effect,[1],-6.72%
same,Percent Effect,[2],-11.7%
Cc1cncc(C(=O)N2CCCC(C(=O)CCc3ccccc3)C2)c1 (stereo not drawn),Percent Effect,[1],13.2%
same,Percent Effect,[2],-26.1%
CCN1CCN(C(=O)c2ccn(C)c(=O)c2)CC1,Percent Effect,[1],2.87%
same,Percent Effect,[2],-14.7%
Cn1cnc2c1CCN(Cc1nc(COc3ccc(F)cc3)no1)C2,Percent Effect,[1],2.19%
same,Percent Effect,[2],19%
CN(Cc1nnc(C2CC2)o1)C1CCN(CCCc2cnn(C)c2)C1 (stereo not drawn),Percent Effect,[1],5.28%
same,Percent Effect,[2],-45.6%
Cc1nn(C)c(Cl)c1C1CCCN1C(=O)c1cc(Cl)c[nH]1 (stereo not drawn),Percent Effect,[1],1.85%
same,Percent Effect,[2],16.5%
Cc1occc1C(=O)N1CCC2(CCN(Cc3nccs3)C2)CC1,Percent Effect,[1],0.208%
same,Percent Effect,[2],-15.8%
Cc1ccc(CNC(=O)N2CCN(Cc3ccsc3)CC2)n1C,Percent Effect,[1],0.896%
same,Percent Effect,[2],-31.3%
CCCc1nnsc1C(=O)NCC1CCN(S(C)(=O)=O)CC1,Percent Effect,[1],-7.1%
same,Percent Effect,[2],-1.41%
FC(F)(F)c1cc(N2CCc3ncnc(NC4CC4)c3CC2)ncn1,Percent Effect,[1],5.62%
same,Percent Effect,[2],-15.2%
Cc1cccc(NC(=O)c2sccc2C)n1,Percent Effect,[1],-4.94%
same,Percent Effect,[2],-1.59%
Cc1ccn(-c2cccc(C(=O)N3CCCC(n4ccnc4C)C3)c2)n1 (stereo not drawn),Percent Effect,[1],-0.301%
same,Percent Effect,[2],-7.17%
Cc1ccc(NC2CCN(C(=O)COCC(F)(F)F)CC2)nn1,Percent Effect,[1],-0.48%
same,Percent Effect,[2],-13.9%
